Here are results for 40 compounds from PubChem BioAssay (Tox21).

Unmarked numbers belong to inactive results. Calls of active or inactive are those of the source. Calls follow the shape of the full dose curve.
% is scaled to controls: 0 for no effect and ±100 for the full control effect.

The test can be described thus: G protein-coupled receptor (GPCR) small molecule agonists, calcium flux assay: HEK293 wild type cell line counter screen (AID 1920065). Conditions: HEK293 WT calcium flux, fluorescence, agonist mode; series mostly up to 57.6 µM; activation: at the top concentration. An excerpt:
U.S. Tox21 Program National Center for Advancing Translational Sciences [NCATS] Division of Preclinical Innovation [DPI] U.S. Environmental Protection Agency [EPA] National Institutes of Environmental Health Sciences [NIEHS] National Toxicology Program [NTP] U.S. Food and Drug Administration [FDA] Assay overview: The increased intracellular calcium release that occurred upon G protein-coupled receptor (GPCR) activation led to the frequent use of calcium flux assays to detect GPCR activation. For the purpose of studying and screening compounds that may activate GPCR, receptor-overexpressing models were typically generated using Hek293 wild-type (WT) cells. In order to eliminate the compounds that may have induced calcium release for non-specific activation, a counter-assay utilizing calcium flux on Hek293 WT cells was performed. The data were formulated in order to serve as a control for any calcium flux detection utilizing Hek293 cells with either GPCR overexpression or gene modification. The procurement of Hek293 WT cells from ATCC. Fluorescence intensity can be utilized to determine the activation of the compound in a calcium flux assay. As a counter control, this cell line was utilized to screen the Tox21 10K compound library.
Assay Protocol Summary: Hek293 cells were dispensed at 1500cells/4uL/well in 1536-well black wall/clear bottom plates using a multidrop dispenser. After the assay plates were incubated at a 37 C/5% CO2 incubator for 18 hours, 4 uL of Calcium Dye Solution was added to each well. The plates were incubated at 37 C for 1 hour. For agonist mode, 23 nL of compounds dissolved in DMSO, positive control (ATP) or DMSO only was transferred to the assay plate by a pin tool station. The fluorescence intensity in the plates was measured using FDSS 7000EX kinetic plate reader with a filter set of Ex/Em=480/540 for 3 min at 1 sec intervals. Each test compound was measured at 15 concentrations and in triplicates.
In general terms: A change in cytosolic calcium serves as a functional read-out for many receptors and channels.
On to `O=C(O)c1nc(Cl)c(Cl)c(Cl)c1Cl`, for which the “activation” value was -1.65%. For the compound `CN1CCN(C(=O)C2CCCCC2)CC1`, the “activation” value was 0.134% [at 26.5 µM]. On the same count and under the same terms, with `CCCC(=O)OCC` the figure was 0.549%; with `CC(=O)NC1(c2cccc(F)c2)CCN(CC[C@@]2(c3ccc(Cl)c(Cl)c3)CN(c3ccccc3)C(=O)CO2)CC1`, 16.6%. Same read-out and setting: for `CN(C)CCN(C)CCO` the value was -1.03%; for `SCCOCCOCCS`, 0.317%. On the same count and under the same terms, with `O=C(NO)c1ccccc1` the figure was 1.27%. For the compound `CCCCc1oc2ccccc2c1C(=O)c1cc(I)c(OCCN(CC)CC)c(I)c1`, the Potency result is “inactive”.

Turning to `CCC(C)(C)c1ccc(CC(C)CN2C[C@@H](C)O[C@@H](C)C2)cc1` (stereo not given in full), the “activation” value was -0.47% [at 26.5 µM].

In the case of `CCOC(=O)[C@H](CCc1ccccc1)N[C@H]1CCc2ccccc2N(CC(=O)O)C1=O`, the “activation” value was 1.96% [at 26.5 µM]. Still for that read-out and setting: with `CC(C)CCCCCOC(=O)CCCCC(=O)OCCCCCC(C)C` the figure was -0.14%; with `Cc1cccc(NC(=S)N(C)C)c1`, 0.946%; with `CCCC(=O)OC/C=C(\C)CCC=C(C)C`, 0.495%. Same read-out and setting: with `CCCCCCCC/C=C\CCCCCCCC(=O)OC(CO)CO` the figure was -0.014%. The same measure, in the same setting: with `Cc1c(C(=O)O)cccc1[N+](=O)[O-]` the figure was -0.017%; with `NNC(=O)OCc1ccccc1`, -0.0811%; with `Oc1cccc(-c2c3nc(c(-c4cccc(O)c4)c4ccc([nH]4)c(-c4cccc(O)c4)c4nc(c(-c5cccc(O)c5)c5ccc2[nH]5)CC4)C=C3)c1`, 0.635% [at 26.5 µM].

For `CC(C)(C)C(=O)c1ccccc1`, the “activation” value is 1.06%.

Take `CN1CCN(c2ccccc2/C=C2\SCCN(c3ccc(Cl)c(Cl)c3)C2=O)CC1`: the “activation” value was 0.0744%. For the compound `CCCCCCCC/C=C/CCCOC(C)=O`, the “activation” value is 0.978%.

Take `CC(C)(COC(=O)c1ccccc1)COC(=O)c1ccccc1`: the “activation” value is -1.58%. Regarding `CC1CCCCN1CCCOC(=O)c1ccc(OC2CCCCC2)cc1` (stereo not given), the “activation” value is 1.71% [at 26.5 µM]. As to `CCCCCCCC/C=C\CCCCCCCC(=O)OCCOC(=O)CCCCCCC/C=C\CCCCCCCC`, the “activation” value is -0.0272%. For `CCCCCCCCCCCCCOC(=O)CCSCCC(=O)OCCCCCCCCCCCCC`, the activation is -0.388% [at 11.8 µM]. `O=C1OC(=O)c2cc(Oc3ccc4c(c3)C(=O)OC4=O)ccc21`: the “activation” value is 1.03%. For `CN[C@@H]1[C@@H](O)[C@@H](O[C@@H]2[C@H](O)[C@H](O[C@H]3OC(CN)=CC[C@H]3N)[C@@H](N)C[C@H]2N)OCC1(C)O` (stereo not given in full), the “activation” value was -0.219% [at 26.5 µM].

Regarding `O=C(Oc1ccccc1)c1ccc2ccccc2c1O`, the “activation” value was -2.46%. Regarding `Nc1cccc2c(N)cccc12`, the “activation” value is 3.2%.

Regarding `CCCCCCCCCCCC(=O)OCC(O)CO` (stereo not given), the “activation” value is -0.133%. In the case of `O=C(OCCc1ccccc1)c1ccccc1`, the “activation” value was -0.747%. In the case of `Cc1onc(-c2c(Cl)cccc2Cl)c1C(=O)Cl`, the “activation” value is -0.916% [at 26.5 µM].

Take `CCOc1ccc2nc3cc(N)ccc3c(N)c2c1`: the “activation” value was 1.16% [at 26.5 µM].

Regarding `COC(=O)c1ccc(C(=O)OC)c(C(=O)OC)c1`, the “activation” value is -0.737%. For `O=C(O)CCCCCCCCCCCBr`, the “activation” value was -0.392%. Consider `O=Cc1ccccc1Cl`, for which the “activation” value was 0.281%. Turning to `CN1CCN(CCCN2c3ccccc3Sc3ccc(S(=O)(=O)N(C)C)cc32)CC1`, the “activation” value is 1.19% [at 26.5 µM].

`COC(=O)c1ccccc1OC`: the “activation” value was -1.68%. Regarding `CC(=O)c1ccc(OCC(=O)N2CCCCC2)cc1`, the “activation” value is 2.32% [at 26.5 µM]. Same read-out and setting: for `C[C@H]1c2cccc(O)c2C(O)=C2C(=O)[C@]3(O)C(O)=C(C(N)=O)C(=O)[C@@H](N(C)C)[C@@H]3[C@@H](O)[C@@H]21` the value was -0.192% [at 26.5 µM]; for `CCN(CC)CCCC(C)Nc1c2ccc(Cl)cc2nc2ccc(OC)cc12` (stereo not given), 6.51% [at 26.5 µM].
